# Tested on: HL-1
# Assay: cardiomyocyte survival under oxidative or metabolic stress – cell-based, panel, H9c2 and HL-1, ATP luminescence, set 2, SAR follow-up (AID 651871);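 also: cells exposed to stressor for 2 h before ATP readout; reference of the scale not given here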
# Conditions: H9c2/HL-1 cardiomyocytes, 2-deoxyglucose stress, with 2-deoxyglucose, run 3, at 19.8 µM (top of the series)
structure (smiles),measurement,value
COc1ccc2c(c1OC)C(=O)N1c3ccccc3C(=O)N(Cc3cccc(Cl)c3Cl)C21 (stereo unspecified),activity (protection/inhibition),22.5%
